The list is not random: actives were taken first. Their share in the collection is about 1.1%.
OTUD3 block – human OTUD3 deubiquitinase inhibition. 47,000 compounds, 0.7% hits. purified OTUD3, Ub-rhodamine fluorescence, 2 h. Q5T2D3. inhibition, % at 25 µM
Target sequence (Q5T2D3 whole entry, looked up): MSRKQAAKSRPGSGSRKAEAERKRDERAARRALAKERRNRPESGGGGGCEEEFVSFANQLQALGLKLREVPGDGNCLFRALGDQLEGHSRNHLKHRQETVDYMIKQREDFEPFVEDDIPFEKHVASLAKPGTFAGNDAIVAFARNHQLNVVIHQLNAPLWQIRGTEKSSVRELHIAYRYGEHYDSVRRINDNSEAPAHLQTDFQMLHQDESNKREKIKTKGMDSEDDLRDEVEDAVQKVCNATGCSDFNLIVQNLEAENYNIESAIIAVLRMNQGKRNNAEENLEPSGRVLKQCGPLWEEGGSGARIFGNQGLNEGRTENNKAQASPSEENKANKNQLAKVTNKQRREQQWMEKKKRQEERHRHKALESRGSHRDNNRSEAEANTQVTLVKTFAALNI
USP7 inh – blocks human USP7 ubiquitin-rhodamine cleavage | Q93009 | purified USP7, Ub-rhodamine cleavage fluorescence | inhibition, % at 20 µM | 47,000 compounds, 0.3% hits
UCHL1 inh – inhibitors of human UCHL1 deubiquitinase; inhibition, % at 20 µM; 47,000 compounds, 0.2% hits; purified UCHL1, Ub-rhodamine cleavage fluorescence
Numbers stand for hits; - = inactive; . = not tested or not shown. Rule as the data show it: active = inhibition above about 30%; inactive = the rest.

SMILES | OTUD3 block | USP7 inh | UCHL1 inh
CC(=O)Nc1ccc(S(=O)(=O)N2CCN(Cc3nnnn3-c3ccccc3)CC2)cc1 | - | - | -
Cc1cc(NC2CC3(CCN(S(=O)(=O)c4cccnc4)C3)C2)ncn1 (stereo not given) | - | - | -
O=C(c1cccn(Cc2ccc(C(F)(F)F)cc2)c1=O)N1CCOCC1 | - | - | -
O=C(CN1CCCCCC1)Nc1cc([N+](=O)[O-])ccc1Cl | - | - | -
O=C(c1cccs1)N(CCCn1ccnc1)c1nc2c(F)cccc2s1 | - | - | -
COc1cccc(NC(=O)CN2C(=O)C3CCCC3=Nc3ccccc32)c1 (stereo not given) | - | - | -
COc1ccc(-c2cn3c(nc4c3c(=O)n(C)c(=O)n4C)o2)cc1OC | - | - | -
O=C(NCc1ccco1)c1ccc(Cn2c(SCc3ccccc3)nc3ccncc32)cc1 | 74.8 | 59.1 | -
CC1O[C@@H](c2ccc3c(c2O)C(=O)C2=C(C3=O)[C@@]3(O)C(=O)C(O)[C@](C)(O)C[C@@]3(O)C=C2)CC[C@@H]1OC(=O)/C=C/C=C/C=C/[C@@H]1O[C@@](C)(C(=O)O)O[C@H]1C (stereo not given in full) | 46.3 | - | 37.6
CCCc1cc(=O)[nH]c(N2CCN(c3ccccc3OC)CC2)n1 | - | - | -
O=C(O)c1ccc(Cl)c(S(=O)(=O)NCc2cccnc2)c1 | - | - | -
O=S(=O)(c1ccc(-c2ccco2)cc1)C1CCN(Cc2cccnc2)CC1 | - | - | -
N#C/C(=C\c1ccccc1C(F)(F)F)c1nnc(N2CCOCC2)n1-c1ccccc1 | - | - | -
O=C(CSc1nc(C(F)(F)F)cc(=O)[nH]1)NCc1ccccc1 | - | - | -
CN(C(=O)c1cccs1)c1nc2c(s1)CCc1occc1-2 | - | - | -
CNC(=O)c1cccc(C2CN(C(=O)CC3CCCC3)CCN2C)c1 (stereo not given) | - | - | -
O=C(/C=C/c1ccco1)Nc1nc2n(n1)C(c1ccccc1)CC(=O)N2 (stereo not given) | - | - | -
Cc1cccc(CNC(=O)c2csc(C(=O)NC3CC3)n2)c1 | - | - | -
Cc1cc(C)c(NC(=O)Cn2c(=O)n(Cc3ccccc3)c(=O)c3nn(C)cc32)c(C)c1 | 43.8 | - | -
c1cncc(-c2nnc(-c3cnc4onc(C5CCCC5)c4c3)o2)c1 | - | - | -
Cc1noc(C)c1CC(=O)N1C[C@H]2CC(Oc3ccccc3)C[C@H]2C1 (stereo not given in full) | - | - | -
COc1ccc(C)cc1NC(=O)CN1C(=O)C2CCCC2=Nc2ccccc21 (stereo not given) | 34.6 | - | -
COc1ccc(-c2nc(NC(=O)Cc3ccccc3OC)sc2C)cc1 | - | - | -
Cc1ccc(-c2nc(NC(=O)COc3cc(C)cc(C)c3)no2)cc1 | - | - | -
O=C(Nc1ccnn1Cc1cccnc1)c1cccnc1Sc1ccccc1Cl | - | - | -
SMILES | OTUD3 block | USP7 inh | UCHL1 inh
CCn1cc2c(n1)c(=O)n(Cc1ccccc1)c(=O)n2CC(=O)Nc1ccc(C)cc1C | - | 30.1 | -
Cc1nn(CC(=O)NCC2CCCO2)c(C)c1S(=O)(=O)N1CCCCC1 (stereo not given) | - | - | -
Cc1ccc(-c2nc(NC(=O)COc3ccc(Cl)cc3)no2)cc1 | - | 63.5 | -
Cc1ccccc1-c1nnc2sc(COc3ccc(Cl)cc3)nn12 | 36.9 | - | -
COc1ccc(NC(=O)[C@H](C)NC(=O)c2cc3c(OC)cccc3[nH]2)cc1Cl | 87.9 | 38.7 | -
O=C(CCCCn1c(=O)[nH]c2ccccc2c1=O)Nc1cccc(Cl)c1 | - | 30.4 | -
CC1CCN(C(=O)c2ccc(CSc3nc4ccncc4n3Cc3ccccc3)cc2)CC1 | - | - | -
COc1ccc(CC(=O)Nc2nc(-c3ccco3)c(-c3ccco3)s2)cc1 | 62.0 | - | -
CC(C(=O)NCc1ccccn1)n1cccc1C(=O)c1ccccc1 (stereo not given) | - | - | -
CC1CCC(N2C(=O)c3cc4occc4n3CC2(C)C(=O)NC2CCCCC2)CC1 (stereo not given) | - | - | -
COc1ccccc1CNc1ncnc2c1[nH]c1ccccc12 | - | - | -
CC(C)(NC(=O)C1CCCCC1)c1nc2c(c(C(N)=O)n1)OCCO2 | - | 81.0 | -
O=C(c1cc2ccccc2o1)N1CCc2sccc2C1c1ccccc1 (stereo not given) | - | - | -
Cc1c(C(=O)N(C)c2nc3c(s2)CCc2occc2-3)oc2ccccc12 | 36.0 | - | -
CCOC(=O)C1CCN(C(=O)C2CN(c3nc4c(F)cccc4s3)C2)CC1 | - | - | -
Cc1nnc(-c2coc(S(=O)(=O)N3CCN(c4ccccc4F)CC3)c2)o1 | - | - | -
Cc1ccc(-c2cn3ccsc3n2)cc1 | - | - | -
COc1ccc(OC)c(NC(=O)c2cc3c(OC)cccc3[nH]2)c1 | - | - | -
Cc1ccc(CN2C[C@@H]3c4nc(N(C)C)ncc4CS(=O)(=O)[C@@H]3C2)cc1 | - | - | -
Cn1c(=O)c2c(nc3n(CCO)c(-c4ccc(Cl)cc4)cn23)n(C)c1=O | - | - | -
O=C(Nc1ccc(-c2cn3ccsc3n2)cc1)c1ccc(Cl)c([N+](=O)[O-])c1 | - | 54.2 | -
COc1ccccc1-c1nc(-c2cn(-c3ccc(C)cc3)nn2)no1 | - | - | -
CCOc1ncccc1C(=O)N1CCN(C2CCN(Cc3c(C)noc3C)CC2)C(=O)C1 | - | - | -
COc1ccc2nc(NC(=O)c3cc([N+](=O)[O-])cnc3C)sc2c1 | - | - | -
O=C(Cc1ccccc1F)Nc1nc(-c2ccco2)c(-c2ccco2)s1 | 57.5 | - | -
SMILES | OTUD3 block | USP7 inh | UCHL1 inh
CC(=O)c1c(C)nn(CC(O)Cn2c3c(c4cc(C)ccc42)CCCC3=O)c1C (stereo not given) | - | - | -
Cc1ccccc1NC(=O)Cn1c(=O)n(-c2ccc(CC(=O)NCCc3ccccc3)cc2)c(=O)c2sccc21 | - | 31.7 | -
CC(C)(NC(=O)Cc1ccccc1)c1nc2c(c(C(N)=O)n1)OCO2 | - | . | -
O=C(CSc1nc2cc(C(F)(F)F)ccc2s1)NCC(=O)c1ccccc1 | - | 58.5 | -
COc1cccc(NC(=O)C2Cn3ccnc3C3(CCN(C(C)=O)CC3)O2)c1 (stereo not given) | 32.3 | - | -
CNC(=O)C1CN(C(=O)c2ccc(OC)cc2)CC12CCCC2 (stereo not given) | 54.7 | - | -
O=c1cc(CNc2ccc(Br)cc2)nc2nc(-c3ccccc3)[nH]n12 | 36.0 | - | -
O=C(CCCCCn1c(=O)[nH]c2ccccc2c1=O)Nc1ccccc1Br | - | - | -
COc1ccccc1-c1nc(-c2cn(-c3cccc(Cl)c3)nn2)no1 | - | 51.4 | -
O=C(c1ccc2occc2c1)N1CCC(S(=O)(=O)c2ccc(-c3ccco3)cc2)CC1 | - | 51.7 | 51.8
NS(=O)(=O)c1ccc(CCNC(=O)C(=O)c2c[nH]c3ccccc23)cc1 | - | - | -
COc1ccccc1/C=C/C(=O)Nc1nc2n(n1)C(c1ccc(Cl)cc1)CC(=O)N2 (stereo not given) | 36.7 | - | -
